Results on 39 compounds are retold here after PubChem BioAssay AID504660 (National Center for Advancing Translational Sciences (NCATS), 2011).

Where “and” joins values, the source holds several entries; their conditions need not be identical. Equal values may be shown once. In all, about 360,000 compounds went through this assay and about 3,700 (1%) were called active. Cut-off read from the data, not from the text of the source: active = activation above about 30%; inactive = the rest. The entries come from a sample that favours actives as a whole.

This experiment deals with D(1A) dopamine receptor (Homo sapiens) (UniProt P21728). The experiment can be described thus: Allosteric Agonists of the Human D1 Dopamine Receptor: qHTS. Note: 0% is about no effect. Particulars: HEK293 T-REx D1 cells, calcium flux, agonist mode; at 2 µM; hits give high values. The gist of the method: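 Tetracycline-induced HEK293 TREx D1 cells, force-coupled to calcium signalling, were dye-loaded with a no-wash calcium kit. Compound was pin-added after a 10 s baseline. Fluorescence was read kinetically at 1 cycle/s for 180 s, with calcium rises flagged as agonism.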
Chain of D(1A) dopamine receptor (Homo sapiens) (P21728 whole entry, looked up): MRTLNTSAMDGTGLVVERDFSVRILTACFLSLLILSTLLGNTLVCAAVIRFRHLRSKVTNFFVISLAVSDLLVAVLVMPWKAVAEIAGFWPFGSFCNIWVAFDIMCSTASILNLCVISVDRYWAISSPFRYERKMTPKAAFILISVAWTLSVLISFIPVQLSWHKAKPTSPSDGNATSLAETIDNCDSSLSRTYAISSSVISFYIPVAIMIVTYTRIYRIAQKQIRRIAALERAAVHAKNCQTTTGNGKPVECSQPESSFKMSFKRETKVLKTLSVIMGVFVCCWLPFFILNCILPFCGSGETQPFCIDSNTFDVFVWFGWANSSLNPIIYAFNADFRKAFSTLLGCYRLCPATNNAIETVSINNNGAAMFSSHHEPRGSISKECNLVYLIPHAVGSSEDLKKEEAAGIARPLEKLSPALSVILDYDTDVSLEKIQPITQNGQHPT
In the case of `Cc1cccc(C(=O)Nc2ccc(-c3nc4ccccc4s3)c(C)c2)c1`, the activation is 6.34% (inactive).

Regarding `COc1ccc(-c2c3c(=O)n(C)c(=O)n(C)c3c3c(C)nc4ccccc4n23)cc1`, the activation is -0.834% (inactive).

With `CCOC(=O)c1c(NC(=O)/C(C#N)=C/c2ccccc2)sc2c1CCC2`, the activation is 0.119% (inactive).

Consider `CN(C(=O)CN(CCO)CC(=O)N(C)C(C)(C)Cc1ccccc1)C(C)(C)Cc1ccccc1`, for which the activation is 40.5% (active).

For the compound `CCOc1ccccc1CNC(=O)c1cnc2c(-c3ccc(OCC)c(OCC)c3)c(C)nn2c1C`, the activation was 1.83% (inactive).

As for `Cc1ccc(Cl)cc1N1CCN(C(=O)c2cccn3c(=O)c4cc(Cl)ccc4nc23)CC1`, the activation was 2.28% (inactive).

On to `COc1cc(CNCc2ccc(OC)c3ccccc23)cc(OC)c1OC`, for which the activation was 36.9% (active).

For the compound `C=CCSc1nsc(NC(=O)Nc2cccc(C(C)=O)c2)n1`, the activation is 34.2% (active).

As to `CN(c1ccccc1)c1ccc(/C=c2\s/c(=C(/C#N)C(=O)C(C)(C)C)n(Cc3ccco3)c2=O)cc1`, the activation was 86% (active).

With `O=C(CCN1C(=O)COc2ccccc21)NCCCN1CCN(c2ccc(F)cc2)CC1`, the activation is -0.0538% (inactive).

For the compound `CC(=O)OC1=C(C(C)=O)N(Cc2ccccc2)S(=O)(=O)c2ccccc21`, the activation is -0.292% (inactive).

Turning to `CCc1ccc(NC(=O)Cn2c(=O)n(CCC(=O)NCc3ccc4c(c3)OCO4)c(=O)c3ccccc32)cc1`, the activation was -0.957% (inactive).

Consider `CC(C)CC(NS(=O)(=O)c1ccc2c(c1)oc(=O)n2C)C(=O)NCc1ccccc1Cl` (centres undefined), for which the activation was 3.12% (inactive).

Turning to `O=C(NCCCN1CCN(c2ccc(F)cc2)CC1)Nc1ccc([N+](=O)[O-])cc1`, the activation was 32.8% (active).

With `CCc1ccc(C2CC(=O)c3c([nH]c(C(=O)OCc4ccc(C)cc4)c3C)C2)cc1` (centres undefined), the activation was 3.18% (inactive).

`CC(NC(=O)Cn1cc(C(F)(F)F)cc(Cl)c1=O)c1ccccc1` (centres undefined): the activation was -0.532% (inactive).

On to `O=C(COc1ccc(NC(=O)c2ccccc2[N+](=O)[O-])cc1)c1ccc(F)cc1`, for which the activation was 3.67% (inactive).

Consider `Cc1cc2n(n1)C(c1cc(C(C)(C)C)c(O)cc1O)Nc1ccccc1-2` (centres undefined), for which the activation was 38.8% (active).

As to `COc1ccc(Cl)cc1S(=O)(=O)N1CCC(O)(c2ccc(Cl)cc2)CC1`, the activation is 4.61% (inactive).

Take `Cc1cc(C)c(NC(=O)C[N+](C)(C)CC(O)COc2cccc3ccccc23)c(C)c1` (centres undefined): the activation was 62.2% (active).

Turning to `Cc1ccc(C)c(CN2CCC(CNC(=O)Nc3ccc(C)c(F)c3)CC2)c1`, the activation was 26.2% (inactive).

With `CC(C)CCn1cnc2c1c(=O)n(CC(=O)NC(N)=O)c(=O)n2Cc1ccccc1`, the activation is 1.24% (inactive).

Take `Cc1ccc(NC(=O)CCCNC(=O)c2ccc(Cl)cc2)cc1S(=O)(=O)N1CCOCC1`: the activation is 0.321% (inactive).

Consider `CCc1ccccc1NC(=O)c1cc(-c2ccc3c(c2)OCO3)on1`, for which the activation is 1.41% (inactive) and 1.39% (inactive).

Turning to `CN1CCOc2cc(S(=O)(=O)N3CCN(S(=O)(=O)c4c(F)cccc4F)CC3)cnc21`, the activation is 1.83% (inactive).

For `CCC(C(=O)Nc1cccc(-c2nc3cccnc3s2)c1C)c1ccccc1` (centres undefined), the activation is 6.2% (inactive).

With `c1ccc2c(NC3C4CC5CC(C4)CC3C5)nc(N3CCOCC3)nc2c1` (centres undefined), the activation was 38.3% (active).

Take `COc1cccc(C(=O)NNC(=O)/C=C/c2ccccc2)c1`: the activation is 1.13% (inactive).

Regarding `CC(O)c1nc2ccccc2n1Cc1ccc([N+](=O)[O-])cc1` (centres undefined), the activation is 0.897% (inactive).

With `CCOC(=O)C1CCN(c2ncnc3c2c(-c2ccccc2)cn3-c2cccc(C)c2)CC1`, the activation is -1.59% (inactive).

Regarding `COc1ccc(-c2nn3c(-c4ccc(OC)cc4)nnc3c3ccccc23)cc1`, the activation is -0.437% (inactive).

`COc1cccc(N2C(=O)CN(Cc3ccccc3)C2=S)c1`: the activation is 2.26% (inactive).

For `O=C(NCCCc1ccccc1)c1ccc2c(c1)sc1nc(-c3ccc(F)cc3)cn12`, the activation is 1.38% (inactive).

With `COc1ccc(S(=O)(=O)NCCSc2nnnn2-c2ccccc2)cc1`, the activation is 2.54% (inactive).

Take `CCSC1=NCCN1C(=O)c1ccc(S(=O)(=O)N(CC)CC)cc1`: the activation was 1.17% (inactive).

As for `Cc1c(NC(=O)c2cc(=O)c3ccccc3o2)c(=O)n(-c2ccccc2)n1C`, the activation is -0.0323% (inactive).

Take `COc1ccccc1CN1CCC(CNC(=O)c2cnn(-c3cccc(Cl)c3)c2C2CCN(C(=O)OC(C)(C)C)CC2)CC1`: the activation is 9.95% (inactive).

Consider `COc1cc(/C=C2/SC(=S)N(Cc3ccccc3)C2=O)cc(OC)c1O`, for which the activation was 61.8% (active).

In the case of `CCn1cc(C(=O)OCC(=O)Nc2cc(C)cc(C)c2)c(=O)c2ccc(C)nc21`, the activation was -2.27% (inactive).
